Out of some 5,500 compounds screened, about 2,000 (36%) were called active. Inconclusive results (about 18%) are left out. Rule as the data show it: active = normalized growth mostly below about 0.91 (no sharp cut-off); inconclusive = no clear call, values can overlap the other calls; inactive = mostly above about 0.92. The list shows a part of the results.
Test: chemical genetic growth profiling, strain panel (AID 1159580);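 also: tested at 20 µM; growth read once vehicle control cultures reached saturation at 30 °C; 1 = growth at the plate median or of vehicle wells; lower values mean less growth of the strain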
Settings: S. cerevisiae deletion strains, growth OD

Measured: normalized growth

COc1ccc(CNC(=O)/C=C/c2ccc3[nH]cc(CCN(C)C)c3c2)cc1
inactive: locus YAL040C, strain CLN3, stronger effect = lower value 1.1 | locus YCL061C, strain MRC1 (second series), stronger effect = lower value 0.991 | locus YER002W, strain NOP16, stronger effect = lower value 0.997 | locus YGR078C, strain PAC10, stronger effect = lower value 0.987 | locus YMR263W, strain SAP30, stronger effect = lower value 0.98 | locus YNL153C, strain GIM3, stronger effect = lower value 0.985 | locus YNL175C, strain NOP13, stronger effect = lower value 1.01 | locus YNL197C, strain WHI3, stronger effect = lower value 1 | locus YNL224C, strain SQS1, stronger effect = lower value 0.986 | locus YOR083W, strain WHI5 (second series), stronger effect = lower value 1.01

COC(=O)CC1C(C)(C(=O)c2ccoc2)CC2OCC34C(CC(=O)OC)C5(C)CC36OC3(C)OC1(C(OC(C)=O)C6(OC(C)=O)C5OC(=O)C(C)C)C24O3 (configuration not stated)
inactive: locus YAL021C, strain ccr4, stronger effect = lower value 0.995 | locus YAL026C, strain drs2, stronger effect = lower value 0.967 | locus YAL030W, strain snc1, stronger effect = lower value 0.975 | locus YBL061C, strain skt5, stronger effect = lower value 0.978 | locus YBR009C, strain hhf1, stronger effect = lower value 0.949 | locus YBR023C, strain chs3, stronger effect = lower value 0.987 | locus YBR171W, strain sec66, stronger effect = lower value 0.981 | locus YBR231C, strain swc5, stronger effect = lower value 0.993 | locus YBR279W, strain paf1, stronger effect = lower value 0.996 | locus YCL011C, strain gbp2, stronger effect = lower value 0.972 | locus YCL016C, strain dcc1, stronger effect = lower value 0.99 | locus YCL061C, strain MRC1, stronger effect = lower value 0.995 | locus YCL069W, strain vba3, stronger effect = lower value 0.979 | locus YCR088W, strain abp1, stronger effect = lower value 0.983 | locus YDL005C, strain med2, stronger effect = lower value 0.97 | locus YDL040C, strain nat1, stronger effect = lower value 0.986 | locus YDR001C, strain nth1, stronger effect = lower value 0.986 | locus YDR069C, strain doa4, stronger effect = lower value 0.99 | locus YDR137W, strain rgp1, stronger effect = lower value 0.975 | locus YDR159W, strain sac3, stronger effect = lower value 0.968 | locus YDR195W, strain ref2 0.944 | locus YDR297W, strain sur2, stronger effect = lower value 0.978 | locus YDR334W, strain swr1, stronger effect = lower value 0.969 | locus YDR335W, strain msn5, stronger effect = lower value 0.987 | locus YDR392W, strain spt3, stronger effect = lower value 0.911 | locus YEL003W, strain gim4, stronger effect = lower value 0.971 | locus YEL037C, strain rad23, stronger effect = lower value 0.967 | locus YEL061C, strain CIN8 (second series), stronger effect = lower value 0.975 | locus YER015W, strain faa2, stronger effect = lower value 0.987 | locus YER016W, strain bim1, stronger effect = lower value 0.98 | locus YER111C, strain swi4, stronger effect = lower value 0.959 | locus YER155C, strain BEM2 (second series), stronger effect = lower value 1.01 | locus YFR010W, strain ubp6, stronger effect = lower value 0.978 | locus YGL167C, strain pmr1, stronger effect = lower value 0.959 | locus YGL173C, strain kem1, stronger effect = lower value 0.97 | locus YGL227W, strain vid30, stronger effect = lower value 0.97 | locus YGL240W, strain doc1, stronger effect = lower value 0.988 | locus YGL253W, strain hxk2, stronger effect = lower value 0.966 | locus YHR013C, strain ard1, stronger effect = lower value 0.952 | locus YHR027C, strain rpn1, stronger effect = lower value 0.985 | locus YHR142W, strain chs7, stronger effect = lower value 0.994 | locus YJL092W, strain hpr5, stronger effect = lower value 0.987 | locus YJL095W, strain BCK1 (second series), stronger effect = lower value 0.993 | locus YJL115W, strain asf1, stronger effect = lower value 0.988 | locus YJL129C, strain trk1, stronger effect = lower value 0.975 | locus YJL154C, strain vps35, stronger effect = lower value 0.984 | locus YJL164C, strain tpk1, stronger effect = lower value 1 | locus YJL166W, strain qcr8, stronger effect = lower value 0.996 | locus YJL187C, strain SWE1, stronger effect = lower value 0.984 | locus YKL160W, strain elf1, stronger effect = lower value 1.01 | locus YKR026C, strain gcn3, stronger effect = lower value 0.976 | locus YKR091W, strain srl3, stronger effect = lower value 0.96 | locus YLL001W, strain dnm1, stronger effect = lower value 1.01 | locus YLL026W, stronger effect = lower value 0.993 | locus YLL041C, strain sdh2, stronger effect = lower value 0.996 | locus YLR027C, strain aat2, stronger effect = lower value 0.982 | locus YLR221C, strain rsa3, stronger effect = lower value 0.999 | locus YLR258W, strain gsy2, stronger effect = lower value 0.964 | locus YLR262C, strain YPT6 (second series), stronger effect = lower value 0.983 | locus YLR320W, strain mms22, stronger effect = lower value 0.993 | locus YLR342W, strain FKS1, stronger effect = lower value 0.963 | locus YLR357W, strain rsc2, stronger effect = lower value 1.02 | locus YLR370C, strain arc18, stronger effect = lower value 0.981 | locus YLR384C, strain iki3, stronger effect = lower value 0.97 | locus YML120C, strain ndi1, stronger effect = lower value 0.987 | locus YMR058W, strain fet3, stronger effect = lower value 0.975 | locus YMR125W, strain sto1, stronger effect = lower value 0.995 | locus YMR129W, stronger effect = lower value 0.966 | locus YMR205C, strain PFK2, stronger effect = lower value 0.957 | locus YMR231W, strain pep5, stronger effect = lower value 0.977 | locus YNL071W, strain lat1, stronger effect = lower value 0.982 | locus YNL209W, strain ssb2, stronger effect = lower value 0.988 | locus YNL248C, strain rpa49, stronger effect = lower value 1.02 | locus YNL322C, strain KRE1 (second series), stronger effect = lower value 0.969 | locus YNR049C, strain mso1, stronger effect = lower value 0.973 | locus YOR001W, strain rrp6, stronger effect = lower value 1.04 | locus YOR070C, strain gyp1, stronger effect = lower value 1.03 | locus YOR080W, strain dia2, stronger effect = lower value 0.982 | locus YOR083W, strain WHI5, stronger effect = lower value 1.01 | locus YOR106W, strain vam3, stronger effect = lower value 0.991 | locus YOR265W, strain rbl2, stronger effect = lower value 0.992 | locus YOR270C, strain vph1, stronger effect = lower value 0.856 | locus YOR290C, strain snf2, stronger effect = lower value 0.895 | locus YPL051W, strain arl3, stronger effect = lower value 0.993 | locus YPL078C, strain atp4, stronger effect = lower value 0.99 | locus YPL106C, strain sse1, stronger effect = lower value 0.985 | locus YPL240C, strain hsp82, stronger effect = lower value 0.947

From PubChem BioAssay AID1159580 (chemical genetic matrix, 2015)
